# Results: PubChem BioAssay (EPA / NIEHS)
# Where “and” joins values, the source holds several entries; their conditions need not be identical. Equal values may be shown once. Records with an inconclusive call do not appear. Where a structure was tested more than once in an assay, its records may differ in their call. Calls of active or inactive are those of the source. Rule for the calls, unless noted: active = hit-call score of the fitted dose curve at least 0.9, where 1 is the maximum; inconclusive = response in the unintended direction; inactive = score below 0.9.
# System: not listed separately
# Assay: NVS_IC_rCaDHPRCh_L: NovaScreen (NVS) Ion Channel Assay for rat Calcium Channel, Type L, Dihydropyridine Site (CaDHPRCh_L) (AID 2283320)
# In short: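 Rat cortex membrane preparation; dihydropyridine-site radioligand displacement read 1 h post-dose by filtration and scintillation. Primary single-point screen 25 uM in duplicate, then concentration series to 50 uM maximum; DMSO as negative control.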
Structure (SMILES),AC50,outcome
CCCOc1sc(C(=O)N2CCC(c3cc(CN)ccc3F)CC2)c(C)c1Br,14.7 µM (active),
Cc1oc(-c2ccccc2)nc1CCOc1ccc(C[C@H](Nc2ccccc2C(=O)c2ccccc2)C(=O)O)cc1,25 µM (active),
ClC1=C(Cl)C(Cl)(Cl)C(Cl)=C1Cl,,inactive
CC(=O)NC1(c2cccc(F)c2)CCN(CC[C@@]2(c3ccc(Cl)c(Cl)c3)CN(c3ccccc3)C(=O)CO2)CC1,2.24 µM (active),

# Biological target: Sodium channel protein type 1 subunit alpha (Rattus norvegicus) (UniProt P04774)
# Assay: NVS_IC_rNaCh_site2: NovaScreen (NVS) Ion Channel Assay for rat Sodium Channel, Site 2 (NaCh) (AID 2283322);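 note: hit means loss of radioligand binding signal relative to DMSO so AC50 marks displacement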
# In short: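 Initial duplicate single-point testing at 25 uM, followed by concentration-response runs for actives. Binding of radioligand to rat forebrain membranes quantified after 1 h via filter-based radiodetection.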
Structure (SMILES),AC50,outcome
CCCOc1sc(C(=O)N2CCC(c3cc(CN)ccc3F)CC2)c(C)c1Br,1.01 µM (active),
CCC(=C(c1ccc(O)cc1)c1ccc(OCCN(C)C)cc1)c1ccccc1,4.03 µM (active),
NC(=O)N(O)[C@@H]1C=C[C@H](Oc2cccc(Oc3ccc(F)cc3)c2)C1,,inactive
O=C(O)Cc1cc(I)c(Oc2cc(I)c(O)c(I)c2)c(I)c1,,inactive
Cc1oc(-c2ccccc2)nc1CCOc1ccc(C[C@H](Nc2ccccc2C(=O)c2ccccc2)C(=O)O)cc1,25 µM (active),
CCCOC(=O)c1ccc(O)cc1,31.2 µM (active),
CCCCCCCCCCCCCC[N+](C)(C)C,8.44 µM (active),
CC[C@H](c1ccc(O)cc1)[C@@H](CC)c1ccc(O)cc1,,inactive
OC1CCCCC1,,inactive
CC#C[C@]1(O)CC[C@H]2[C@@H]3CCC4=CC(=O)CCC4=C3[C@@H](c3ccc(N(C)C)cc3)C[C@@]21C,6.71 µM (active),
CC(=O)NC1(c2cccc(F)c2)CCN(CC[C@@]2(c3ccc(Cl)c(Cl)c3)CN(c3ccccc3)C(=O)CO2)CC1,0.449 µM (active),
Nc1cccc2c(N)cccc12,18.5 µM (active),
CCN(CC)CCNc1ccc(CNC=O)c2sc3ccc(OC)cc3c(=O)c12,12.7 µM (active),

# Biological target: rat Glutamate, AMPA Site (AMPA), Gria1 (gene 50592) (UniProt P19490)
# Sequence (P19490 whole entry, looked up): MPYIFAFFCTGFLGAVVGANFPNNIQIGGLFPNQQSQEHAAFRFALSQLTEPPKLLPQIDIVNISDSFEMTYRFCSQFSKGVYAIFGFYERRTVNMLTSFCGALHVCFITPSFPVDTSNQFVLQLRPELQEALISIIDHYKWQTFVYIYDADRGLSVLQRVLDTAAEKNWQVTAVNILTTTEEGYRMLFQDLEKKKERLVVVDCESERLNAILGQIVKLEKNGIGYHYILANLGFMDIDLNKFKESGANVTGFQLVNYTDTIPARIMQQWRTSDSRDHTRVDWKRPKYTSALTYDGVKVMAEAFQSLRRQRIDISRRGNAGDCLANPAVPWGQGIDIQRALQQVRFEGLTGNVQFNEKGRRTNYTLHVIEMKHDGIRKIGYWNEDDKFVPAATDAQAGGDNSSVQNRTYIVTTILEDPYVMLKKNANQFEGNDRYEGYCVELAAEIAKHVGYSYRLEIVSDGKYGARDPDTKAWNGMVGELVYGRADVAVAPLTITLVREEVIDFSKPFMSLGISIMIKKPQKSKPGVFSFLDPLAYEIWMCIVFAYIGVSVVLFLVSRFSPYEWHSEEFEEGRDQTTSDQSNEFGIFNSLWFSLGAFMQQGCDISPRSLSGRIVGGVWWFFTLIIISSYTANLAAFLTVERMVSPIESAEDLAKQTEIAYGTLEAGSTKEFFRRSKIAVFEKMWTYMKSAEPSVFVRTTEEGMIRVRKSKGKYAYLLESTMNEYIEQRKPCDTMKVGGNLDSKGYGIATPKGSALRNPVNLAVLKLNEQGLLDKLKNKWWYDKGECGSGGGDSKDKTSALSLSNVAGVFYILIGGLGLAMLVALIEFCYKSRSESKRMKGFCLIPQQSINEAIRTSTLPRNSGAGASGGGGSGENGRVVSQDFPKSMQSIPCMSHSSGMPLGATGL
# Assay: NVS_LGIC_rAMPA: NovaScreen (NVS) Ligand-Gated Ion Channel Assay for rat Glutamate, AMPA Site (AMPA) (AID 2283324)
# In short: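 Screening at 25 uM in duplicate preceded concentration series reaching 50 uM for qualifying compounds. Radioligand displacement on rat forebrain membranes, 1 h, filter-based scintillation readout; reduced binding relative to DMSO.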
row,Structure (SMILES),outcome
1,NC(=O)N(O)[C@@H]1C=C[C@H](Oc2cccc(Oc3ccc(F)cc3)c2)C1,inactive
2,Cc1cc(CCN2CCN(c3nsc4ccccc34)CC2)cc2c1NC(=O)CC2(C)C,inactive
3,CC[C@H](C)[C@@H](C(=O)O)n1sc2ccccc2c1=O,inactive
4,COC(=O)CCCCC(=O)OC,inactive
5,CCCCCCCC(=O)O,inactive
6,CN1CCN(c2ccccc2/C=C2\SCCN(c3ccc(Cl)c(Cl)c3)C2=O)CC1,inactive
7,Cc1cc(C)c(O)c(C)c1,inactive

# Biological target: rat Thyrotropin Releasing Hormone Receptor (TRH), Trhr (gene 25570) (UniProt Q01717)
# Sequence (Q01717 whole entry, looked up): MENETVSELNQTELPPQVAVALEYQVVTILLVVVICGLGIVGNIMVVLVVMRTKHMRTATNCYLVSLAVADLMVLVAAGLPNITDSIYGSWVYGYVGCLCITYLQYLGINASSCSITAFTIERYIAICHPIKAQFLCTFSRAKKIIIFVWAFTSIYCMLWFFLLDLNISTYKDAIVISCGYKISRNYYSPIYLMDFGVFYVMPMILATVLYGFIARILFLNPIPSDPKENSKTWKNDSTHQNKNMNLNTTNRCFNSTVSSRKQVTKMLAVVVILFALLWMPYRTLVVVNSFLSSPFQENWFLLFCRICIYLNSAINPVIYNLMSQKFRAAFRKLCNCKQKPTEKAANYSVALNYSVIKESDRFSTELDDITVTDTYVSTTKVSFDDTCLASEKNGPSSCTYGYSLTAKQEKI
# Assay: NVS_GPCR_rTRH: NovaScreen (NVS) G Protein-Coupled Receptor Assay for rat Thyrotropin Releasing Hormone Receptor (TRH) (AID 2283329);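 note: hit means lower bound tracer signal versus DMSO baseline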
# In short: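 Rat forebrain membranes; radioligand displacement at TRH receptor by filter-based scintillation counting, read 4 h after dosing. Duplicate single-point screen at 25 uM, actives rerun in concentration series; loss of signal relative to DMSO.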
row,Structure (SMILES),outcome
1,C#C[C@]1(O)CC[C@H]2[C@@H]3CCC4=CC(=O)CC[C@@H]4[C@H]3CC[C@@]21C,inactive
2,ClC1=C(Cl)C(Cl)(Cl)C(Cl)=C1Cl,inactive
3,Cc1ccc(S(=O)(=O)O)c(C)c1,inactive
4,CC(=O)CC(C)(C)O,inactive

# Biological target: human Peripheral-type Benzodiazepine Receptor (PBR), TSPO (gene 706) (UniProt P30536)
# Sequence (P30536 whole entry, looked up): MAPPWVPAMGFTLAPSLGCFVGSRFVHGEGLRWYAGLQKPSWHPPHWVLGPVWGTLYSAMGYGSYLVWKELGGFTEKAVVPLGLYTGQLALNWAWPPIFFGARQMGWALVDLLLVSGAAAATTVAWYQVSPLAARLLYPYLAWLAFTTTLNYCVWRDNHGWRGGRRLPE
# Assay: NVS_MP_hPBR: NovaScreen (NVS) Membrane Protein Assay for human Peripheral-type Benzodiazepine Receptor (PBR) (AID 2283331);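 note: hits reduce radioligand binding relative to DMSO baseline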
# In short: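 Cell-free binding to human colonic membrane preparations measured by filter-based scintillation counting after 1 h. Compounds first run at 25 uM in duplicate, then concentration series for actives; signal loss against DMSO baseline.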
Structure (SMILES),outcome,AC50
CCC(=C(c1ccc(O)cc1)c1ccc(OCCN(C)C)cc1)c1ccccc1,inactive,
NC(=O)N(O)[C@@H]1C=C[C@H](Oc2cccc(Oc3ccc(F)cc3)c2)C1,,28.5 µM (active)
O=C(O)Cc1cc(I)c(Oc2cc(I)c(O)c(I)c2)c(I)c1,inactive,
c1ccc2cc3c(ccc4ccccc43)cc2c1,,3.45 µM (active) and 5.17 µM (active) and 12.5 µM (active)
NC(=O)N1C(=O)C(C(=O)c2cc(Cl)cs2)c2cc(F)c(Cl)cc21 (configuration not stated),,0.951 µM (active)
CC1=C(/C=C/C(C)=C/C=C/C(C)=C/C(=O)O)C(C)(C)CCC1,,18.1 µM (active)
Cc1oc(-c2ccccc2)nc1CCOc1ccc(C[C@H](Nc2ccccc2C(=O)c2ccccc2)C(=O)O)cc1,,6.36 µM (active)
CCCOC(=O)c1ccc(O)cc1,inactive,
CC[C@H](c1ccc(O)cc1)[C@@H](CC)c1ccc(O)cc1,,795 nM (active) [middle of 4 runs]
CCc1ccc(CCOc2ccc(CC3SC(=O)NC3=O)cc2)nc1 (configuration not stated),,12.1 µM (active)
CCN(CC)CCNc1ccc(CNC=O)c2sc3ccc(OC)cc3c(=O)c12,,8.04 µM (active)

# Biological target: human Androgen Receptor (AR), AR (gene 367) (UniProt P10275)
# Sequence (P10275 whole entry, looked up): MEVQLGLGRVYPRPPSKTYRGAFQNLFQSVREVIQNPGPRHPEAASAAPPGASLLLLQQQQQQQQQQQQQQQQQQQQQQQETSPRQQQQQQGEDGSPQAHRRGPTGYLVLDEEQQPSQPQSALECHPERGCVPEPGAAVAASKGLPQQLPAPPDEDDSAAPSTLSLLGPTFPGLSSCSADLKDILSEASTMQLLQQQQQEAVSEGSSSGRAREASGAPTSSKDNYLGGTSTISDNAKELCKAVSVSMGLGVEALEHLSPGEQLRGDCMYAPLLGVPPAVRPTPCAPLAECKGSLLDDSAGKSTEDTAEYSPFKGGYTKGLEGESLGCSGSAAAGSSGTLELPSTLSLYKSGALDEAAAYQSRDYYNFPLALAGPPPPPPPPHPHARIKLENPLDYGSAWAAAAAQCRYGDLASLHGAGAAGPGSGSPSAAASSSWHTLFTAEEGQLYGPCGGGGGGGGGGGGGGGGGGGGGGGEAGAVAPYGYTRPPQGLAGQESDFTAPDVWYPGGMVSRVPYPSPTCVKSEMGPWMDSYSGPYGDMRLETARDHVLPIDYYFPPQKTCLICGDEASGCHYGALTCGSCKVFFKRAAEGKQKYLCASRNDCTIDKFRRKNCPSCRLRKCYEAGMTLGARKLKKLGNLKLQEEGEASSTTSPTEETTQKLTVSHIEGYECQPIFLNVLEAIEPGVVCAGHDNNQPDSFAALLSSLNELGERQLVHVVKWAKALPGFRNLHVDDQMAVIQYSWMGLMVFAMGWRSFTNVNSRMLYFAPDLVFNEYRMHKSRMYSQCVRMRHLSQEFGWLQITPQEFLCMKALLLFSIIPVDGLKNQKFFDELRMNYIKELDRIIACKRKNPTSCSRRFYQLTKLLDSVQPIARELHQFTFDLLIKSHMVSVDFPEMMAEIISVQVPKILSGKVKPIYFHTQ
# Assay: NVS_NR_hAR: NovaScreen (NVS) Nuclear Receptor Binding Assay for human Androgen Receptor (AR) (AID 2283332)
# In short: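 Radioligand competitive binding, scintillation read-out, in cell-free extract from LnCAP, measured 20 h after dosing. Screened first in duplicate at 25 uM, then concentration series for actives; activity fitted against DMSO.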
Structure (SMILES),AC50,outcome
CCC(=C(c1ccc(O)cc1)c1ccc(OCCN(C)C)cc1)c1ccccc1,8.62 nM (active) and 653 nM (active),
Cc1oc(-c2ccccc2)nc1CCOc1ccc(C[C@H](Nc2ccccc2C(=O)c2ccccc2)C(=O)O)cc1,1.92 µM (active),
CC[C@H](c1ccc(O)cc1)[C@@H](CC)c1ccc(O)cc1,0.416 µM (active),inactive
Oc1cc2ccccc2c2ccccc12,19.2 µM (active),
CCCCCCCCCCCCc1ccccc1S(=O)(=O)O,8.85 µM (active),

# Biological target: Voltage-gated inwardly rectifying potassium channel KCNH2 (Homo sapiens) (UniProt Q12809)
# Sequence (Q12809 whole entry, looked up): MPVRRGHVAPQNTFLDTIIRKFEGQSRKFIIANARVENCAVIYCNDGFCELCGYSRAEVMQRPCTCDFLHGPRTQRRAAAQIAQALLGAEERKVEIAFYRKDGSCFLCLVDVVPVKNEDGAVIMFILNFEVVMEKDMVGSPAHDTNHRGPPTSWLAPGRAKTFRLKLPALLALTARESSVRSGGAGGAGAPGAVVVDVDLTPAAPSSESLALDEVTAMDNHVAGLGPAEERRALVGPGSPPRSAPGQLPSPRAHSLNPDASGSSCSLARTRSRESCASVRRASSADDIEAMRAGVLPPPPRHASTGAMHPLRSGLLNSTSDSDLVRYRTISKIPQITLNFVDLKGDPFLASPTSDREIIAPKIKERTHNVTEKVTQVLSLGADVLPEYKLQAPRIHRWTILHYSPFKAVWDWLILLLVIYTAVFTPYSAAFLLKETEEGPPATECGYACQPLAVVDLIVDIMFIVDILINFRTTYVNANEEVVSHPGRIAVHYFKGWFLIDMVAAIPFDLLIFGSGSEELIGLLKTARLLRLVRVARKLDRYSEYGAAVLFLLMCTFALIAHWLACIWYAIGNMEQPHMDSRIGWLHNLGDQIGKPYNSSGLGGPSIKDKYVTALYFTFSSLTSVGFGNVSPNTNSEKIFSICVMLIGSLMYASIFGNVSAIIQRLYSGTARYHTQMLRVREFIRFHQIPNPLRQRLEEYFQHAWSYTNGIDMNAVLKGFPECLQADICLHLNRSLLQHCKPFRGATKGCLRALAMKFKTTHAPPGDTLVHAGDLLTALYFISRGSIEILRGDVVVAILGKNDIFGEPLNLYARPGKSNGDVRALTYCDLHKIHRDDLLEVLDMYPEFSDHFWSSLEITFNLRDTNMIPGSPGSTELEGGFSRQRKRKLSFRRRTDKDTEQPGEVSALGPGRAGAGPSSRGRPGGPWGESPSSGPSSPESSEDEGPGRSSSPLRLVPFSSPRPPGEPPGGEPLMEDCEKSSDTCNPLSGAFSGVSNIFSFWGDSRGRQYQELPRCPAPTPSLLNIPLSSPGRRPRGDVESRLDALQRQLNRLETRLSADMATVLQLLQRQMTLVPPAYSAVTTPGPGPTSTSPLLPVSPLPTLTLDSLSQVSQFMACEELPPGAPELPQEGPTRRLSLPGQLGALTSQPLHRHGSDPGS
# Assay: NVS_IC_hKhERGCh: NovaScreen (NVS) Ion Channel Assay for human Potassium Channel ERG (KhERGCh) (AID 2283333)
# In short: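 Membranes from CHO cells expressing human ERG; displacement of radioligand measured by filtration and scintillation after 0.75 h. Single-concentration duplicate screen at 25 uM, then concentration-response for actives; DMSO baseline.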
Structure (SMILES),AC50,outcome
CCCOc1sc(C(=O)N2CCC(c3cc(CN)ccc3F)CC2)c(C)c1Br,7.87 µM (active),
COc1ccc([N+](=O)[O-])cc1N,,inactive
CC(=O)NC1(c2cccc(F)c2)CCN(CC[C@@]2(c3ccc(Cl)c(Cl)c3)CN(c3ccccc3)C(=O)CO2)CC1,14 µM (active),

# Biological target: Glutamate receptor ionotropic, kainate 1 (Rattus norvegicus) (UniProt P22756)
# Sequence (P22756 whole entry, looked up): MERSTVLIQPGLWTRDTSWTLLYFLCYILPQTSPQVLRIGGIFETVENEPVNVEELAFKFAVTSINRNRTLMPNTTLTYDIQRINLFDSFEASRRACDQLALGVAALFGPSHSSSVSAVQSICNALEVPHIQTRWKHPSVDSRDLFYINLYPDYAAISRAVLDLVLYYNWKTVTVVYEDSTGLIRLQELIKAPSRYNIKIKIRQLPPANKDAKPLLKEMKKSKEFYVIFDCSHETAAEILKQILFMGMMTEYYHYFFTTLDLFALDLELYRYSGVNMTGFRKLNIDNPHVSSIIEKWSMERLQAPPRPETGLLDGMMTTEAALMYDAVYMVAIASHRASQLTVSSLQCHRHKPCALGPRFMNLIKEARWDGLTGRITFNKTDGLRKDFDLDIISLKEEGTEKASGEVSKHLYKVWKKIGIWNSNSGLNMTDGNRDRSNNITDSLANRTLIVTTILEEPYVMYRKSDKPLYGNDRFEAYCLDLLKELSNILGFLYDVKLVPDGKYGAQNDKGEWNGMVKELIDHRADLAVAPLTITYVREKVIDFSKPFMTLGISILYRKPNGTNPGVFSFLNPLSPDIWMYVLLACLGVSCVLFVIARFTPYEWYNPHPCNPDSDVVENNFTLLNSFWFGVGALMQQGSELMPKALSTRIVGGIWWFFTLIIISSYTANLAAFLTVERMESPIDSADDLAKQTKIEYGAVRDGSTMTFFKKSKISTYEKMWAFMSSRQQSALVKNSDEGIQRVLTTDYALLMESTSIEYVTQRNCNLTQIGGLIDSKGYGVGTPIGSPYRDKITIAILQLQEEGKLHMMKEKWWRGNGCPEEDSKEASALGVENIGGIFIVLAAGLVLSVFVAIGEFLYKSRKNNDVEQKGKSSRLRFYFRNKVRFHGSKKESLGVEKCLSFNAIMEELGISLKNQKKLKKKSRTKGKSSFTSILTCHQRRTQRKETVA
# Assay: NVS_IC_rKAR: NovaScreen (NVS) Ion Channel Assay for rat Kainic Acid Receptors (KAR) (AID 2283334; active = hit-call score of the fitted dose curve at least 0.9, where 1 is the maximum; inactive = score below 0.9)
# In short: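 Rat forebrain membrane preparation incubated 1 h with radioligand and test chemical; bound signal read by filtration and scintillation. Single-concentration screen at 25 uM, then concentration series to 50 uM maximum.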
row,Structure (SMILES),outcome
1,CC[C@H](C)[C@@H](C(=O)O)n1sc2ccccc2c1=O,inactive
2,NC(=O)N1C(=O)C(C(=O)c2cc(Cl)cs2)c2cc(F)c(Cl)cc21 (configuration not stated),inactive
3,COC(=O)CCCCC(=O)OC,inactive
4,OCCC(F)(F)C(F)(F)C(F)(F)C(F)(F)C(F)(F)C(F)(F)C(F)(F)C(F)(F)F,inactive
